# Hits are enriched below; roughly 2.6% of the tested compounds scored in any of these assays.
# M18AAP inhibitor: PfM18AAP inhibitors, malaria aminopeptidase, primary screen, biochemical, QFRET, recombinant enzyme | 290,000 compounds, 1.2% hits | inhibition, % at 7.35 µM | H-Glu-NHMec fluorogenic cleavage;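 active = inhibition above the campaign mean inhibition over all tested compounds plus 3 SD, cut at about 28% in these data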;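 note: 0% = plate median of test compound wells and 100% = 2 mM ZnCl2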
# Granule exo inh: LAMP-1 surface exposure blockers, TALL-104 cells – cell-based, flow cytometry, MLPCN library, primary screen. TALL-104 LAMP-1 surface exposure; cells stimulated with thapsigargin and PMA. inhibition, % at 10 µM. 360,000 compounds, 0.66% hits;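 active = inhibition above about 55%, limit read from the data; inconclusive = no clear call, values can overlap the other calls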
# Rce1 inh: yeast Rce1p protease inhibitors, primary screen, biochemical, fluorescence, cell-free homogeneous | 290,000 compounds, 0.27% hits | calls only | yeast membranes, quenched prenylated peptide cleavage fluorescence | CAAX prenyl protease 2 (Saccharomyces cerevisiae (strain ATCC 204508 / S288c)), Q03530;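 active = fall in fluorescence gain of 50% or more versus controls, with final raw signal at or below 3038400; inconclusive = same 50% fall but final raw signal above 3038400; inactive = fall in fluorescence gain under 50%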;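 note: plate controls were neutral control wells for no effect and wells lacking membranes for full effect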
# Target sequence (Q03530 whole entry, looked up): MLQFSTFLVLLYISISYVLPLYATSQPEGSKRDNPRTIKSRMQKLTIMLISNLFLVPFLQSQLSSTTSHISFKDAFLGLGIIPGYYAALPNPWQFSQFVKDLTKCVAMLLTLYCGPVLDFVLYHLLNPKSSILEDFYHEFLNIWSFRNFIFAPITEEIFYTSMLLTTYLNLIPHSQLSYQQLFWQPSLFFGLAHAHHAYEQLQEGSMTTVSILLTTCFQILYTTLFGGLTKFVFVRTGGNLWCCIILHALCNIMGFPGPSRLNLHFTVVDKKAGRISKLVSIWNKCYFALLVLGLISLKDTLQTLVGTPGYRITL
# ABHD5-PLIN5 inh: ABHD5-PLIN5 interaction inhibitors, primary screen, cell lysate, split luciferase complementation, luminescence | Split G. princeps luciferase complementation, 4 h | inhibition, % at 4 µM | 360,000 compounds, 0.78% hits | AID 602281, 2012;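 active = inhibition above the mean inhibition across every tested compound plus 3 SD, cut at about 22% in these data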;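 note: 0% = DMSO only wells and the 100% control is not disclosed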
# Platelet DG rel: inhibitors of platelet dense granule secretion, primary screen, cell-based, MLPCN, human platelets. human platelet-rich plasma, SFLLRN dense granule ATP release, luminescence. 300,000 compounds, 0.22% hits. inhibition, %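 (compounds screened at 7.5 µM in platelet-rich plasma)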. AID 1663, 2009;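 active = mean replicate score, as percent of positive control, at or above 50; inconclusive = mean below 50 but at least one replicate at or above 50; inactive = mean and every replicate below 50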
# An asterisk follows results filed as active; i = inactive; u = inconclusive; x = no result shown; + = active, no number; ! = not active in a repeat.
SMILES,M18AAP inhibitor,Granule exo inh,Rce1 inh,ABHD5-PLIN5 inh,Platelet DG rel
COc1ccc(-n2nc(C(=O)NCC(=O)N3CCN(Cc4ccccc4)CC3)c3ccccc3c2=O)cc1,0,13,+,12,1
O=C1C(=O)N2C(=C1C(=O)N1CCCCCC1)c1ccccc1CC21CCCC1,4,2,i,-5,0
Cc1cc(Cl)ccc1Oc1ncc(-c2ccc(Cl)cc2)cn1,-2,-2,i,-14,9
CN1/C(=C/C(=O)c2nc(S(C)(=O)=O)ncc2Cl)C(C)(C)c2ccccc21,-17,58*,i,69*,-12
CCN(C[C@H]1N[C@@](CC)(C(=O)OC)[C@H]2C(=O)N(C)C(=O)[C@@H]12)C(C)=O,x,0,x,-2,x
O=C(NCSc1ccnc(SCNC(=O)c2ccccc2)n1)c1ccccc1,38*,-3,i,-2,-9
O=C(CCNS(=O)(=O)c1ccc2[nH]c(=O)oc2c1)NCc1ccc(F)cc1,-1,0,i,1,-13
CC(N=Cc1cccc(O)c1O)c1ccccc1 (configuration not stated),31*,1,i,-3,13
Cc1ccc(-c2csc(NC(=O)c3cccc(N4C(=O)CCC4=O)c3)n2)o1,-55,2,i,22*,9
CSc1nc(C)c(C(=O)C[n+]2ccc(C)cc2)cc1C#N,2,76*,i,0,-26
COc1cc(/C=C/C(=O)c2ccc(NS(=O)(=O)c3ccc(C)cc3)cc2)ccc1OC(F)F,-4,-2,i,22*,-35
COc1ccc(/C=N/Nc2nncc3ccccc23)cc1,-1,2,i,-1,68*
Cc1cc(C(=O)N/N=C/c2c3ccccc3cc3ccccc23)n[nH]1,10,-11,+,-1,12
COc1cc(/C=N/n2cnnc2)ccc1OCc1ccc(C)cc1,-4,6,i,-1,62*
COc1ccc2c(c1)-c1ccccc1S(=O)(=O)N2C,3,-1,i,5,-1
CCC(=O)N(Cc1cc2ccc(C)cc2[nH]c1=O)c1ccccc1OC,2,0,i,-8,7
CCCCNC(=O)c1cc2c(=O)n3cccc(C)c3nc2n(Cc2ccccc2)c1=N,-4,5,+,5,-2
CCN(CC)C(=O)c1[nH]cnc1C(=O)NCCCCCNC(=O)OC(C)(C)C,x,1,x,13,x
COc1ccc(NC(=O)c2cn3c(nc4ccccc43)c(C#N)c2C)cc1,-7,0,+,5,1
COc1ccc(NC(=O)CSCC(=O)Nc2nnc(C3CC3)s2)cc1,x,0,i,5,3
COc1ccc(-c2nc(CC(=O)O)cs2)cc1OC,6,x,+,x,-8
Cc1nc([N+](=O)[O-])c(NCCO)n1Cc1ccccc1,-1,2,i,2,8
O=C(Nc1ccc(-c2nc3cccnc3s2)cc1)C1CCCO1 (configuration not stated),-3,-1,i,-3,98*
CCn1c(=O)n(CC)c2cc(N3CCCC3)c(NC(=O)c3ccc(C)c([N+](=O)[O-])c3)cc21,29*,13,i,13,12
CCOc1ccc(-n2c(SCc3ccc([N+](=O)[O-])cc3)nnc2-c2ccc(OC)cc2)cc1,4,6,+,-7,7
SMILES,M18AAP inhibitor,Granule exo inh,Rce1 inh,ABHD5-PLIN5 inh,Platelet DG rel
Cc1ccc(C(=O)N/C(=C/c2ccco2)C(=O)N2CCC(C)CC2)cc1,21,-7,i,-4,-10
COc1cccc(/C=N/NC(=O)c2ccoc2C)c1O,3,-3,i,-8,98*
COc1ccc(N2CCN(C(=O)CSc3ccccc3N)CC2)cc1,-1,0,i,-10,-3
O=C(CN1C(=O)S/C(=C\C=C\c2ccccc2)C1=O)N1CCCCC1,-3,-2,i,3,26
Cc1ccc(OCC(=O)Nc2cccc(S(=O)(=O)N3CCCC3)c2)cc1C,x,-2,x,-5,x
N/C(=N\OC(=O)c1ccc(F)cc1)c1ccc(Br)cc1,-4,10,i,-2,27
COc1ccc(/C=C(\C#N)C(=O)Nc2cccc3ncccc23)cc1OC,8,-2,i,5,2
O=C(Cn1cccc1)N1CCN(c2ccc(F)cc2)CC1,0,3,i,6,56*
O=C(CCCC(=O)N1CCN(c2ccccc2F)CC1)N1CCN(c2ccccc2F)CC1,5,-4,i,-1,1
O=C(Oc1cccc(C(=S)N2CCOCC2)c1)c1ccccc1,28*,-16,i,-4,-2
COc1cccc(C2CC(c3cccs3)=NN2C(=O)CSc2nc3c(cnn3-c3ccc(F)cc3)c(=O)[nH]2)c1OC (configuration not stated),11,-4,+,-3,5
C=CCc1cccc(/C=N/NC(=O)C[n+]2ccccc2)c1O,29*,-18,i,5,6
CCOc1c(O)ccc(/C=C2\SC(=S)NC2=O)c1[N+](=O)[O-],37*,2,i,-10,11
CCOc1cccc(-c2c(C(=O)N/N=C/c3cccs3)nnn2-c2nonc2N)c1,-2,13,+,7,-17
Oc1ccc(/C=N/Nc2ncnc3c2ncn3Cc2ccccc2)cc1O,39*,8,i,12,0
CC1CCN(c2c(NCc3ccc(C(=O)N4CCc5ccccc54)cc3)c(=O)c2=O)CC1,1,-1,i,-3,-7
COc1ccc(/C=C/c2nc(-c3ccccc3O)n[nH]2)cc1OC,6,65*,i,-1,-31
O=c1c(-c2cccc([N+](=O)[O-])c2)[n+]([O-])c2ccccc2n1O,-11,-3,i,-1,4
C(=C\c1ccccc1)/C=N/Nc1nncc(-c2ccccc2)n1,-9,x,i,x,-3
OCc1ccccc1SSc1ccccc1CO,x,34,i,48*,-5
N/C(=N\OCc1ccc([N+](=O)[O-])cc1)c1ccccn1,-4,x,x,x,63*
N#CC(C#N)=C1C=CC=CN1/C(=C\c1ccco1)C(=O)c1ccc(Br)cc1,-24,86*,x,92*,x
COc1cc(C(=O)Nc2cccc(C)c2C)c(Br)c(OC)c1OC,-4,-13,x,-5,-7
CCC(CC)NCc1ccc(OC)cc1OC,-3,-5,i,-3,-5
O=C(NCc1ccco1)c1ccccc1-c1ccccc1,-6,-4,x,-7,5
COc1cc(C(=O)N2CCCC(c3nc(-c4cccs4)no3)C2)cc(OC)c1OC (configuration not stated),-11,-3,i,0,8
CCn1c(-c2cccs2)nc2ccccc21,-15,-2,+,-5,u
Cc1ccccc1-c1nc(CS(=O)(=O)CC(=O)N2CCc3ccccc32)c(C)o1,2,0,i,-2,58*

# Screening results as filed in PubChem BioAssay.
